Only a selection was taken, and hits are over-represented in it overall.
IMPase Li inh: IMPase inhibition in cells with lithium potentiation; CHO-M1 cells, IP1 TR-FRET (IP-One), carbachol + lithium; Potency, µM (doses to about 59.4 µM), hits mostly inhibitors; 210,000 compounds, 0.35% hits; AID 1457;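 also: IP1 builds up when IMPase is blocked and the TR-FRET signal falls; nearly all actives have a fitted effect of over 50% in size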
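CHO-M1, 2000 cells/well, 16–30 h culture; cpd + low Li+, 30 min 37C; lysis with d2-IP1/Eu-anti-IP1 Ab, 10 min RT; TR-FRET 665/620 ratio and 620 channel; AC50 via Hill.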
ALOX15B inhib: blocks human 15-lipoxygenase 2 activity | O15296 | purified 15hLO-2, xylenol orange hydroperoxide absorbance | Potency, µM (doses to about 57.1 µM), hits mostly inhibitors | 110,000 compounds, 0.56% hits; also: nearly all actives have a fitted effect of over 60% in size
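Screening format was qHTS against 50 nM purified 15hLO-2 in Hepes pH 7.5 with detergent. Activity follows hydroperoxide formation from 45 uM arachidonic acid, measured as 573:405 nm absorbance ratio of the ferric-xylenol orange complex.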
IMPase cell inh: IMPase inhibition in cells; P97697; CHO-M1 cells, IP1 accumulation, HTRF TR-FRET ratio; inhibition (IP1 accumulation), % at 46.1 µM; 120,000 tested, under 10 active; active = well fitted curve in the direction sought with a large enough effect in the signal ratio, not every such curve was filed as active; inconclusive = small, poorly fitted or top-dose-only effect, or a change in a side signal; inactive = no such curve, though single readings can be large or run the other way; the % refers to the signal ratio;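 also: cells stimulated with carbachol in lithium chloride buffer; higher means more IMPase inhibition seen as more IP1 and lower FRET ratio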
Target sequence (P97697 whole entry, looked up): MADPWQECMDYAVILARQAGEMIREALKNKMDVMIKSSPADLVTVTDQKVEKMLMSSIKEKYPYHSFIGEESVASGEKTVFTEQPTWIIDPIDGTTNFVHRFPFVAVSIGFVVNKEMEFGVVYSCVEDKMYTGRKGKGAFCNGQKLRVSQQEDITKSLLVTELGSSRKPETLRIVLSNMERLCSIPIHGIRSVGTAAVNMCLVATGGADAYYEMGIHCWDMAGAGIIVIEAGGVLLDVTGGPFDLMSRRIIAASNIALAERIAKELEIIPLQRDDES
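The IP-One HTRF competitive assay in carbachol-stimulated CHO-M1 cells quantifies cellular IP1. Compounds spanned up to 46 uM final, and activity is expressed as AC50 from concentration-response fits of the ratio and donor data.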
PNC inhibitor: blocks assembly of the perinucleolar compartment. PC3M PTB-GFP, PNC prevalence imaging, 16 h; active compounds read low. activity change (PNC), negative = inhibition, % at 10 µM. 140,000 compounds, 3.1% hits;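 active = readout at or below -70, meaning at least 70% loss of cells showing the perinucleolar compartment, a nuclear body marking cancer cells; inconclusive = readout between -30 and a set limit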
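Compounds are pinned in duplicate onto adhered PC3M cells stably expressing GFP-tagged PTB and incubated 16 h at 37 C. Cells are then fixed, nuclei stained with Hoechst, and PNC-positive cells counted.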
ALOX12 inhib: blocks human 12-lipoxygenase activity | P18054 | purified 12-hLO, xylenol orange hydroperoxide absorbance | Potency, µM (top dose mostly 57.1 µM), most hits filed as inhibitors | 150,000 compounds, 0.12% hits | AID 1452; also: nearly all actives have a fitted effect of over 55% in size
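Hydroperoxide formation by human 12-lipoxygenase from 40 uM arachidonic acid was followed colorimetrically via ferric-xylenol orange complex, using the 573/405 nm absorbance ratio. Enzyme concentration was 150 nM, with 30 min reaction at room temperature.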
Numbers stand for hits; i = inactive; ? = inconclusive; nt = no result shown; [ ] = remark or other dose. Unless noted, calls follow the shape of the dose curve; as a rule, active = well fitted curve in the direction sought with a large enough effect; inconclusive = small, poorly fitted or top-dose-only effect, or another doubt; inactive = no such curve, though single readings can be large; an effect the other way counts as inactive or inconclusive.

SMILES | IMPase Li inh | ALOX15B inhib | IMPase cell inh | PNC inhibitor | ALOX12 inhib
Cn1c(=O)n(C)c2cc(/C=N/NC(=O)c3ccc(Cl)cc3Cl)ccc21 | i | i | i | i | i
COCCCNC(=O)CN(c1ccc(Cl)c(Cl)c1)S(C)(=O)=O | nt | i | i | ? | i
O=c1c2oc3ccccc3c2[nH]c(=S)n1-c1ccc(F)cc1 | 11µM | nt | nt | nt | nt
O=C(NCc1ccccc1)[C@@H]1C[C@H]1[C@@H](NP(=O)(c1ccccc1)c1ccccc1)c1ccccc1 | i | i | nt | i | i
COc1ccc(C2CC(=O)N3CN(c4ccc(C)c(Cl)c4)CSC3=C2C#N)cc1OC (stereo not given) | ? | 25µM | i | i | ?
CCN(CC)S(=O)(=O)c1cccc(C(=O)c2c(C)cc3ccccn23)c1 | i | nt | nt | -94 | i
CCCn1c(-c2ccc(F)cc2)nc2c(N3CCN(CCC(=O)OCC)CC3)nc(C)nc21 | i | i | nt | nt | i
C=C(C)CSc1cc(C)c(C#N)c2nc3ccccc3n12 | i | nt | i | -93 | i
CCn1c2ccccc2c2cc(NC(=O)c3ccc(Br)o3)ccc21 | i | 3.2µM | i | ? | i
Nc1nc2c(c(=O)[nH]1)N[C@H](CCNc1ccc(C(=O)O)cc1)CN2 | i | i[11.4 µM] | nt | nt | i[11.4 µM]
Cc1cc(C)n2nc(C(=O)Nc3nccs3)nc2n1 | i | i | i | i | i
Cc1nnc(NC(=O)c2ccncc2)s1 | i | i | i | i | i
CCOc1ccccc1NC(=O)Cn1cnc2c1c(=O)n(C)c(=O)n2C | nt | nt | i | nt | nt
COc1ccc(CN(C)C2c3ccccc3-c3ccccc32)cc1 | nt | nt | i | -91.3 | i
COc1ccc(-n2c(-c3cccc(OC)c3)nc(=S)c3c2CCCC3)cc1 | 7.9µM | ? | ? | i | i
CC(=O)c1ccc(N2CCN(C(=O)c3ccc4c(=O)n(-c5ccccc5)c(=O)[nH]c4c3)CC2)cc1 | i | nt | i | -108 | i
O=C(Nc1ccccc1Cl)N1CCN(C/C=C/c2ccccc2)CC1 | i | nt | nt | -91 | i
COc1ccccc1CNC(=O)C1CC(=O)N(c2ccc(C)c(C)c2)C1 (stereo not given) | i | i | i | -80.7 | i
O=c1c(-c2ccccc2)c(O)c2cccc3c2n1CCC3 | i | i | i | i | i
Cc1cccn2cc(-c3cccc(NC(=O)C(C)C)c3)nc12 | nt | nt | i | nt | nt
O=C(COC(=O)Cc1ccsc1)Nc1ccc(Cl)c(S(=O)(=O)N2CCOCC2)c1 | i | nt | nt | -87 | i
Cc1ccc(C)n1CCN1CCN(C(=O)c2ccco2)CC1 | i | i | i | ? | i
CCOC(=O)CSC1=NC(=O)/C(=C/c2ccc(OC)cc2)S1 | i | nt | nt | -91.4 | i
CCOC(=O)c1c(-c2ccc(-c3ccccc3)cc2)csc1NC(=O)C1C2CCC(O2)C1C(=O)O (stereo not given) | i | 20µM | i | i | i
COc1cc2c(C)c3c4c(cc(OC)c(OC)c4c2cc1OC)CCN3C | i | i | i | nt | i
SMILES | IMPase Li inh | ALOX15B inhib | IMPase cell inh | PNC inhibitor | ALOX12 inhib
CC1CCC(C(C)C)C(OP(=O)(c2ccccc2)C(O)c2ccncc2)C1 (stereo not given) | i | nt | nt | nt | nt
CC(C)N1CC=C2C(C#N)=C(N)C(C#N)(C#N)C(c3ccccc3)C2C1 (stereo not given) | i | i | i | -106.8 | i
CC(C)CN1CC[C@@]2(CCCN(C(=O)c3cc(C(F)(F)F)cc(C(F)(F)F)c3)C2)C1 | i | i | nt | nt | i
CCCn1c(NC(=O)c2ccc(Br)cc2)nc2ccccc21 | 28µM | i | ? | i | i
C[C@H](CCC(=O)NCC(=O)O)C1CC[C@H]2C3CC[C@@H]4C[C@H](O)CC[C@]4(C)C3C[C@H](O)[C@]12C (stereo not given in full) | i | nt | nt | nt | nt
N[C@@H](Cc1cc(-c2ccc(Cl)cc2Cl)cc(CP(=O)(O)O)c1O)C(=O)O | i | i | i | nt | i
O=C1CCCC1C(O)c1ccc2ccccc2c1 (stereo not given) | i | nt | nt | nt | nt
COc1ccccc1N1CCN(C(=O)/C=C/c2ccccc2)CC1 | i | nt | i | -100 | i
Cc1ccc2nc(NC(=O)c3ccc(Cn4cc(Cl)cn4)o3)sc2c1 | i | nt | i | -100 | i
Cc1ccc(/C=C2\C(=O)ON=C2c2ccccc2)o1 | i | nt | nt | nt | nt
COC(=O)c1sc(N2C(=O)c3oc4ccccc4c(=O)c3C2c2ccc(O)cc2)nc1C (stereo not given) | nt | nt | i | nt | nt
Cc1cnc(CNc2cc(-c3ccoc3)ncn2)cn1 | i | i | nt | nt | i
CCOc1ccc(C(=O)Nc2cc(C)c3c(=O)oc4ccccc4c3n2)cc1 | 12.6µM | i | i | i | i
COc1ccccc1N1CCN(C(=O)CSc2ncnc3scc(-c4ccccc4)c23)CC1 | i | nt | i | i | i
Cc1ccc(C(=O)NN2C(=O)CSC2=S)cc1 | i | nt | nt | -84 | i
O=C(CSCc1ccccc1)N1CCN(C(=O)c2ccco2)CC1 | i | nt | i | -100 | i
CN(C)CCCNC(=O)COc1ccc(Br)cc1Cl | i | nt | nt | -87 | i
O=C(COc1ccc(Cl)cc1Cl)NC(=S)N1CCCc2ccccc21 | i | ? | i | i | i
c1ccc(-c2ccn3nnnc3n2)cc1 | i | nt | i | -100 | i
COc1cc2c(cc1NC(=O)CN1CCN(S(=O)(=O)c3ccccc3F)CC1)oc1ccccc12 | 5.62µM | i | i | i | i
CCOc1ccc(C2C(C#N)=C(N)SC(N)=C2C#N)c(OCC)c1 | ? | i[11.4 µM] | ? | i | i
Cn1cccc1Cc1nnc(SCC(=O)N2CCCc3ccccc32)n1-c1ccc(F)cc1 | i | nt | ? | i | i
O=C(CSCC(=O)N1CCCCC1)Nc1nc(-c2ccc(Cl)s2)cs1 | i | i | i | i | i
O=C(COC(=O)Cc1ccc(Br)cc1)NCC1CCCCC1 | i | nt | nt | nt | nt
COc1ccc(CN2CC(C(=O)NCCN3CCOCC3)CC2=O)cc1 (stereo not given) | i | i | i | -89.5 | i
SMILES | IMPase Li inh | ALOX15B inhib | IMPase cell inh | PNC inhibitor | ALOX12 inhib
COc1ccccc1N1CCN(CCCNC(=O)c2nnc(Cc3c(F)cccc3Cl)o2)CC1 | nt | nt | i | nt | nt
Cc1ccc(C(=O)CSc2n[nH]c(-c3ccco3)n2)cc1C | i | i | i | i | i
Cc1nc2scc(-c3cccs3)c2c(=O)n1CC(=O)O | i | i | i | -80.1 | i
CS(=O)(=O)N1CCC2(CCCN(c3cccc(-c4ccccc4)c3)C2)CC1 | i | i | nt | nt | i
CS(=O)(=O)c1nc(-c2ccccc2)cc(C(F)(F)F)n1 | i | nt | i | -100 | i
Cc1ccc(NC(=O)c2ccnc(C(C)(C)C)c2)cc1 | i | nt | i | i | i
Cn1c(C(=O)NCc2ccccc2)cc2oc3ccccc3c21 | i | i | i | -105.8 | i
O=C(Nc1ccc2c(c1)OCO2)Nc1ccc2c(c1)OCO2 | i | nt | nt | nt | nt
O=S(=O)(c1ccc(Cl)s1)N1CCN(Cc2ccccc2)CC1 | i | i | i | -83 | i

Source: PubChem
